Experimental data taken from PubChem BioAssay (Tox21).
Values joined by “and” are separate entries in the source; they are usually repeats but may differ in a detail not shown here. Identical values can stand only once. Results filed as inconclusive are left out. A call without a number means that no potency is given here. A structure can be active in one record and inactive in another. Active and inactive are the calls of the source. Unless noted, calls come from the whole dose curve; as a rule, active = well fitted curve in the direction sought with a large enough effect in the repeat runs; inconclusive = weak or mixed curves; inactive = no such curve, though single readings can be large; an effect the other way counts as inactive or inconclusive.

What was measured:
[1] = qHTS assay to identify small molecule antagonists of the estrogen receptor alpha (ER-alpha) signaling pathway using the BG1 cell line in the presence of 0.1 nM 17-beta-estradiol - cell viability counter screen (AID 1259241); note: nearly all actives have a fitted effect of over 40% in size; note: potency is the fitted concentration of half-maximal effect
In short: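 CellTiter-Fluor read (30 min, 37C) on ER-alpha/ERE-luc VM7Luc4E2 cells; 22 hr compound treatment; agonist 0.1 nM E2 final; same-well multiplex.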

[2] = molecular target: Androgen receptor (Homo sapiens) (UniProt P10275); experiment: qHTS assay to identify small molecule antagonists of the androgen receptor (AR) signaling pathway using the MDA cell line in the presence of 0.5 nM R1881 (AID 1259243); note: nearly all actives have a fitted effect of over 50% in size; note: potency is the fitted concentration of half-maximal effect
Sequence of Androgen receptor (Homo sapiens) (P10275 whole entry, looked up): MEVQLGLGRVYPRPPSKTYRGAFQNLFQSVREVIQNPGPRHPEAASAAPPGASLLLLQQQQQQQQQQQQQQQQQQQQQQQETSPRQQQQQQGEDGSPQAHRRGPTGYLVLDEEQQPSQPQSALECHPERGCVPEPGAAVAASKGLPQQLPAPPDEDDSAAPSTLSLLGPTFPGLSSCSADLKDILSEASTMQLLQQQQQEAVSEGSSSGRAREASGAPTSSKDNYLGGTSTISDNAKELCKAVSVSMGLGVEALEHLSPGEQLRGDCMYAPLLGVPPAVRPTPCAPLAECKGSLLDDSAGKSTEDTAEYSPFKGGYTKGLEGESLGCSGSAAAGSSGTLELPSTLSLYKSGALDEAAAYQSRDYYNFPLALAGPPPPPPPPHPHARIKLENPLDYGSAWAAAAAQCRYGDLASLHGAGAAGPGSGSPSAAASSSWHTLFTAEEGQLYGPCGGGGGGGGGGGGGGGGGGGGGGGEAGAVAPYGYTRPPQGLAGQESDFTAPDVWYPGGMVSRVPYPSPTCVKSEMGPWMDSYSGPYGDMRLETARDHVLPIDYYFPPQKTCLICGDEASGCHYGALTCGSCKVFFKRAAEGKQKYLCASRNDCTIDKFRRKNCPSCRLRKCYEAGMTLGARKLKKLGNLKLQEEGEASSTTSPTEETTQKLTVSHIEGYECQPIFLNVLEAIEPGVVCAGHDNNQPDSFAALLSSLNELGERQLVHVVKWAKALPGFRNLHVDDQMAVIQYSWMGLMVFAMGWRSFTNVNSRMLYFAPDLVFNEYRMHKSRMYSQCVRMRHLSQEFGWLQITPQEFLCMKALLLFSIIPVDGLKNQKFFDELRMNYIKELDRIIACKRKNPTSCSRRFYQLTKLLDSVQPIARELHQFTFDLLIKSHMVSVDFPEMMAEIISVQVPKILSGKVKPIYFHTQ
In short: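 Steps: seed MDA-kb2 cells, incubate 5 hr at 37C; pin-transfer compounds in DMSO; add R1881 to 0.5 nM final; incubate 16 hr; add ONE-Glo, wait 30 min at room temperature; read luminescence.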

[3] = qHTS assay to identify small molecule phospholipidosis (PLD) inducers (AID 1259344; active = well fitted curve in the direction sought with a large enough effect; an effect the other way counts as inactive or inconclusive)
In short: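 Fluorescent phospholipid staining (LipidTOX Red) measured by automated microscopy in fixed HepG2 cells after 24 h treatment; nuclei counterstained with Hoechst 33342; amiodarone as reference inducer.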

[4] = qHTS assay to identify small molecule HDAC inhibitors (AID 1259364); note: nearly all actives have a fitted effect of over 45% in size; note: potency is the fitted concentration of half-maximal effect
In short: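 Homogeneous cell-based luminescent assay of endogenous class I/II HDAC activity; HCT-116 cells, 2 h compound exposure, 30 min HDAC-Glo development at RT.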

[5] = qHTS assay to identify small molecule HDAC inhibitors - cell viability counter screen (AID 1259365); note: nearly all actives have a fitted effect of over 50% in size; note: potency is the fitted concentration of half-maximal effect
In short: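 To flag cytotoxic hits, 1,500 wild-type HCT-116 cells per well, plated the day before, receive test compounds for 2hr at 37 C before CellTiter-Glo reagent and a luminescence read.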

[6] = qHTS assay to identify small molecule agonists of the sonic hedgehog signaling (Shh) pathway (AID 1259368; calls by dose curve;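 note: NIH/3T3-derived 3T3Gli1-Luc cells carrying a stable Gli1-driven firefly luciferase reporter; series mostly up to about 92 µM; nearly all actives have a fitted effect of over 15% in size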)
In short: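 Steps: seed 3T3 Gli1-Luc cells, incubate 4 hr at 37 C, pin-transfer compounds in DMSO alongside a positive control, incubate 24 hr, add luciferase detection reagent, wait 30 min at room temperature, read luminescence.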

[7] = molecular target: Estrogen receptor beta (Homo sapiens) (UniProt Q92731); experiment: qHTS assay to identify small molecule agonists of the estrogen receptor beta (ER-beta) signaling pathway (AID 1259377; active = well fitted activation curve with a large enough effect in the signal ratio in the repeat runs, not every such curve was filed as active; the % refers to the signal ratio)
Sequence of Estrogen receptor beta (Homo sapiens) (Q92731 whole entry, looked up): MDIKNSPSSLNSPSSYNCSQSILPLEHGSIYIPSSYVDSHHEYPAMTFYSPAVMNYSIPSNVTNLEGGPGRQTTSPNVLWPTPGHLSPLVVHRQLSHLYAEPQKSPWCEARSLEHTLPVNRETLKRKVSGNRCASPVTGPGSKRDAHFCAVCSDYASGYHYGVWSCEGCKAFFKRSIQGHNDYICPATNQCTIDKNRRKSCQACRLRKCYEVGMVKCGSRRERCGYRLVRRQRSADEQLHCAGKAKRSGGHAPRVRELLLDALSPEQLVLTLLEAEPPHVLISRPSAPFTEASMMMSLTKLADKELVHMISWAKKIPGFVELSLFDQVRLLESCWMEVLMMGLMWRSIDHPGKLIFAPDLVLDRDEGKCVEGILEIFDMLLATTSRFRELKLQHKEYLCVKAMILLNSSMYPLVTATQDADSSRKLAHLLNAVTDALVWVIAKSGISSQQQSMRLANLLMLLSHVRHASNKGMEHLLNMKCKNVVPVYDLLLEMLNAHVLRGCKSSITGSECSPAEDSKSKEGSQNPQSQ
In short: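 Screening used GripTite ER-beta-UAS-bla cells held in 2% charcoal-stripped FBS medium. After overnight (16 hr) compound incubation at 37C, beta-lactamase activity was detected with a FRET substrate by fluorescence.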

[8] = qHTS assay to identify small molecule agonists of the estrogen receptor beta (ER-beta) signaling pathway - cell viability counter screen (AID 1259380); note: nearly all actives have a fitted effect of over 30% in size; note: potency is the fitted concentration of half-maximal effect
In short: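 Same-well viability counter screen. Cells: ER-beta-UAS-bla HEK293T, plated 6 hr before compound, in 2% charcoal-stripped FBS. Compound exposure 16 hr, 37C; viability by CellTiter-Glo luminescence after 30 min at room temperature.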

[9] = qHTS assay to identify small molecule agonists or antagonists of the thyroid stimulating hormone receptor (TSHR) signaling pathway - wild type cell line counter screen (AID 1259384; calls by dose curve)
In short: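 Counter screen in untransfected Hek293: compounds (15-point titration, triplicate) plus phosphodiesterase inhibitor Ro20-1724 added after 18 h plating; 30 min RT. Intracellular cAMP via competitive d2/cryptate immunoassay, 1 h incubation.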

[10] = molecular target: Estrogen receptor (Homo sapiens) (UniProt P03372); experiment: qHTS assay to identify small molecule antagonists of the estrogen receptor alpha (ER-alpha) signaling pathway using the BG1 cell line in the presence of 0.1 nM 17-beta-estradiol (AID 1259244); note: nearly all actives have a fitted effect of over 50% in size; note: potency is the fitted concentration of half-maximal effect
Sequence of Estrogen receptor (Homo sapiens) (P03372 whole entry, looked up): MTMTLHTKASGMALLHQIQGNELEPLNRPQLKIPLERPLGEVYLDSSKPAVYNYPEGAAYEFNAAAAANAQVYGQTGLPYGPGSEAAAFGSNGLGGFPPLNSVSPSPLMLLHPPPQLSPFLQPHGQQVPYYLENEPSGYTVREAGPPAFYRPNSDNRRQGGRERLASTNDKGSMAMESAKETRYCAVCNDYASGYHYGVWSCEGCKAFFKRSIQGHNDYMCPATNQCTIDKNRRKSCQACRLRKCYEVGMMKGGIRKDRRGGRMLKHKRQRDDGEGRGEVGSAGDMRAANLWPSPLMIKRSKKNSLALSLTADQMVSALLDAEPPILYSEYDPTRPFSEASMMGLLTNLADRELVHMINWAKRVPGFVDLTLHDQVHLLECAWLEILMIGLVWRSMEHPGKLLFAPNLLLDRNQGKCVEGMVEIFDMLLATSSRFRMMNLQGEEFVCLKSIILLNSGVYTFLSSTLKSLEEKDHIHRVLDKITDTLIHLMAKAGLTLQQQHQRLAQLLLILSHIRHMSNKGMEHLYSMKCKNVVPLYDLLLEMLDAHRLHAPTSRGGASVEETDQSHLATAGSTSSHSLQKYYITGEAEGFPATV
In short: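 After 5 days in hormone-depleted medium (charcoal-stripped serum, no phenol red), VM7Luc4E2 cells were seeded, incubated 24 h, then co-treated with compound and 0.1 nM (final) estradiol for 22 h before luminescence detection.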

[11] = qHTS assay to identify small molecule agonists of the sonic hedgehog signaling (Shh) pathway - cell viability counter screen (AID 1259366); note: nearly all actives have a fitted effect of over 50% in size; note: potency is the fitted concentration of half-maximal effect
In short: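 Fluorescence from CellTiter-Fluor reports live cells in this counter screen. NIH/3T3-derived Gli1-Luc reporter cells receive test compounds for 24hr at 37C; reagent goes in at 23hr.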

[12] = qHTS assay to identify small molecule agonists of the androgen receptor (AR) signaling pathway in the presence of an antagonist - cell viability counter screen (AID 1259379); note: nearly all actives have a fitted effect of over 25% in size; note: potency is the fitted concentration of half-maximal effect
In short: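 Fluorescence from CellTiter-Fluor, added after 15 hr and read 1 hr later, gave cell viability. Cells were MDA-kb2 exposed to compounds (15 concentrations) in the presence of 3.0uM nilutamide at 37C, 0% CO2.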

[13] = molecular target: Androgen receptor (Homo sapiens) (UniProt P10275); experiment: qHTS assay to identify small molecule agonists of the androgen receptor (AR) signaling pathway in the presence of an antagonist (AID 1259381; calls by dose curve; note: nearly all actives have a fitted effect of over 15% in size)
In short: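 Cells are MDA-kb2 (human breast carcinoma, MMTV-luc, AR/GR responsive). Nilutamide is present at 3.0uM final throughout; compounds are added at 15 concentrations and incubated 16hr at 37C before ONE-Glo luminescence detection.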

[14] = qHTS assay to identify small molecule antagonists of the estrogen receptor beta (ER-beta) signaling pathway - cell viability counter screen (AID 1259382); note: nearly all actives have a fitted effect of over 55% in size; note: potency is the fitted concentration of half-maximal effect
In short: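 Following a 6 hr plating period, HEK293T cells carrying a UAS-driven beta-lactamase reporter under ER-beta control received compounds and 1nM E2 (final). After 16 hr at 37C and 2 hr substrate loading, CellTiter-Glo luminescence indicated viability.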

[15] = qHTS assay to identify small molecule antagonists of the sonic hedgehog signaling (Shh) pathway (AID 1259369; calls by dose curve; note: nearly all actives have a fitted effect of over 45% in size; note: potency is the fitted concentration of half-maximal effect)
In short: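 Inhibition of Shh signalling is measured as reduced Gli1-response-element firefly luciferase output in an NIH/3T3-derived stable reporter clone stimulated with conditioned medium for 24hr.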

[16] = molecular target: Estrogen receptor beta (Homo sapiens) (UniProt Q92731); experiment: qHTS assay to identify small molecule antagonists of the estrogen receptor beta (ER-beta) signaling pathway (AID 1259378; active = well fitted inhibition curve with a large enough effect in the signal ratio in the repeat runs, not every such curve was filed as active; the % refers to the signal ratio; note: potency is the fitted concentration of half-maximal effect)
In short: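 Antagonist mode: compounds added to beta-lactamase reporter HEK293T ER-beta-UAS cells stimulated with E2 (1nM final), 16 hr at 37C. LiveBLAzer B/G FRET substrate, 2 hours room temperature, fluorescence read-out.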

[17] = molecular target: Estrogen receptor (Homo sapiens) (UniProt P03372); experiment: qHTS assay to identify small molecule agonists of the estrogen receptor alpha (ER-alpha) signaling pathway in the presence of an antagonist (AID 1259383; calls by dose curve; note: top concentration of the series differs between compounds; nearly all actives have a fitted effect of over 15% in size)
In short: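 Cells are hormone-deprived for 5 days (charcoal-stripped FBS, no phenol red), plated for 24hr, spiked with 10.0nM ICI-182,780, then dosed at 15 concentrations. After 22hr at 37C, ONE-Glo luminescence reports ERE-luciferase activity.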

[18] = molecular target: Thyrotropin receptor (Homo sapiens) (UniProt P16473); experiment: qHTS assay to identify small molecule antagonists of the thyroid stimulating hormone receptor (TSHR) signaling pathway (AID 1259385; calls by dose curve; note: nearly all actives have a fitted effect of over 20% in size)
Sequence of Thyrotropin receptor (Homo sapiens) (P16473 whole entry, looked up): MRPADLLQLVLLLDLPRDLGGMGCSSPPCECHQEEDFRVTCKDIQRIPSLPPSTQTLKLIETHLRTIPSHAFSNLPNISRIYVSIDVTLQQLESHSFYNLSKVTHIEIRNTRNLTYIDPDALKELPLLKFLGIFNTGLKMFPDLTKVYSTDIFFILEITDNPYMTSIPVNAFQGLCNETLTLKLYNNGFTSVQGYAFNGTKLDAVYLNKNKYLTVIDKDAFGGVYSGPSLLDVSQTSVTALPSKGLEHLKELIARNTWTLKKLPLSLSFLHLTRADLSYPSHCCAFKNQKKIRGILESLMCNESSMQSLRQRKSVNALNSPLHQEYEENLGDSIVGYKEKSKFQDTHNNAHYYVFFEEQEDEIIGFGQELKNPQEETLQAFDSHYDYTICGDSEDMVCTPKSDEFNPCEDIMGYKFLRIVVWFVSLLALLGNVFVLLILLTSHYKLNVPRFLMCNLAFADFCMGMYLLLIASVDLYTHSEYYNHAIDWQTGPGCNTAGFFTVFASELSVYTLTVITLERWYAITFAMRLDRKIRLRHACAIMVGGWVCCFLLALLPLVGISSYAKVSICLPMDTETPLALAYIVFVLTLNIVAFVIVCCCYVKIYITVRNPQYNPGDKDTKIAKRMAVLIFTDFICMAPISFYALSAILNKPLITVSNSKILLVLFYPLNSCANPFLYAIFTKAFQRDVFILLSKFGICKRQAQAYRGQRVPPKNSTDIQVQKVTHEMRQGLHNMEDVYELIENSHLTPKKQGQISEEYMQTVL
In short: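 Antagonist mode: compound-treated TSHR-expressing HEK293 cells were stimulated with 1.5 ng/mL TSH (final) in presence of Ro20-1724 for 30 min at RT. HTRF cAMP detection after 1 h; each compound tested at 15 concentrations, triplicate.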

[19] = qHTS assay to identify small molecule antagonists of the sonic hedgehog signaling (Shh) pathway - cell viability counter screen (AID 1259367); note: nearly all actives have a fitted effect of over 55% in size; note: potency is the fitted concentration of half-maximal effect
In short: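 Using CellTiter-Fluor, viability of Gli1-Luc reporter 3T3 cells is read by fluorescence in the wells used for the Shh luciferase assay. Treatment lasts 23 hr with conditioned medium, then reagent 1 hr at 37C.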

In the case of `C[C@@H]1C[C@H]2[C@@H]3CCC4=CC(=O)C=C[C@]4(C)[C@@]3(Cl)[C@@H](O)C[C@]2(C)[C@@]1(OC(=O)c1ccco1)C(=O)CCl`, the Potency [1] is reported as “inactive”, the Potency [2] is reported as “inactive” and the Potency [3] is reported as “inactive”. For the same molecule, the Potency [4] was “inactive”, the Potency [5] was “inactive” and the Potency [6] was “inactive”. For the same molecule, the Potency [7] was “inactive”, the Potency [8] was 8.41 µM (active) and the outcome [9] was “inactive”.

In the case of `COc1cc(-c2nc(NC(=O)c3cc4cc(C)cc(C)c4n3CC(=O)O)sc2CCC2CCCCC2)c(OC)cc1Cl`, the Potency [1] is reported as “inactive”, the Potency [2] is reported as 56 µM (active) and the Potency [10] is reported as “inactive”. The Potency [4] was “inactive”, the Potency [5] was 25 µM (active) and the Potency [11] was “inactive”. For the same molecule, the Potency [6] was “inactive”, the Potency [7] was “inactive” and the Potency [12] was 56 µM (active). For the same molecule, the Potency [8] was 19.9 µM (active), the Potency [13] was “inactive” and the Potency [14] was 39.7 µM (active). The outcome [9] was “inactive”.

For `CCN(Cc1cccnc1)C(=O)c1cccc(Cl)c1[C@]1(C)C(=O)N(Cc2ccc(OC)cc2OC)c2ccc(Cl)cc21`, the Potency [1] was “inactive”, the Potency [2] was 57.1 µM (active) and the Potency [10] was 64.1 µM (active). For the same molecule, the Potency [4] was “inactive”, the Potency [5] was “inactive” and the Potency [6] was “inactive”. The Potency [15] was 28.6 µM (active), the Potency [7] was “inactive” and the Potency [16] was 8.07 µM (active). For the same molecule, the Potency [13] was “inactive”, the Potency [14] was “inactive” and the Potency [17] was “inactive”. The outcome [9] was “inactive” and the Potency [18] was “inactive”.

With `O=[N+]([O-])c1ccccc1Nc1ccccc1` the Potency [1] was “inactive”, the Potency [10] was “inactive” and the Potency [4] was “inactive”. For the same molecule, the Potency [5] was “inactive”, the Potency [11] was “inactive” and the Potency [19] was “inactive”. The Potency [6] was “inactive”, the Potency [15] was “inactive” and the Potency [7] was “inactive”. The Potency [16] was “inactive”, the Potency [12] was “inactive” and the Potency [8] was “inactive”. The Potency [14] was “inactive”, the Potency [17] was “inactive” and the outcome [9] was “inactive”.

With `NC(=O)NS(=O)(=O)c1ccc(N)cc1` the Potency [1] was “inactive”, the Potency [10] was “inactive” and the Potency [3] was “inactive”. The Potency [4] was “inactive”, the Potency [5] was “inactive” and the Potency [11] was “inactive”. For the same molecule, the Potency [6] was “inactive”, the Potency [15] was “inactive” and the Potency [7] was “inactive”. The Potency [16] was “inactive”, the Potency [12] was “inactive” and the Potency [8] was “inactive”. The Potency [14] was “inactive”, the Potency [17] was “inactive” and the outcome [9] was “inactive”. For the same molecule, the Potency [18] was “inactive”.

In the case of `On1ccccc1=S`, the Potency [1] is reported as 9.59 µM (active), the Potency [4] is reported as 12.1 µM (active) and the Potency [5] is reported as “inactive”. For the same molecule, the Potency [11] was 1.71 µM (active), the Potency [6] was “inactive” and the Potency [15] was 0.762 µM (active). For the same molecule, the Potency [16] was 0.428 µM (active), the Potency [8] was 0.539 µM (active) and the outcome [9] was “inactive”. The Potency [18] was “inactive”.

With `S=c1[nH]c2ccccc2s1` the Potency [1] was “inactive”, the Potency [3] was “inactive” and the Potency [5] was “inactive”. For the same molecule, the Potency [19] was 48.6 µM (active), the Potency [15] was 21.7 µM (active) and the Potency [7] was “inactive”. For the same molecule, the Potency [12] was “inactive”.

With `CCc1cc(SCc2sc(-c3ccc(C(F)(F)F)cc3)nc2CN2CCN(c3ccc(OC)cc3)CC2)ccc1OCC(=O)O` the Potency [1] was “inactive”, the Potency [4] was “inactive” and the Potency [5] was 24.3 µM (active). The Potency [6] was “inactive”, the Potency [7] was “inactive” and the Potency [16] was 5.45 µM (active). The Potency [12] was 43.3 µM (active), the Potency [8] was 4.33 µM (active) and the Potency [14] was 4.33 µM (active). The outcome [9] was “inactive”.

With `NC(=NCCCCCCN=C(N)/N=C(\N)Nc1ccc(Cl)cc1)/N=C(\N)Nc1ccc(Cl)cc1` the Potency [1] was “inactive”, the Potency [3] was “inactive” and the Potency [5] was 44.1 µM (active) and 60.8 µM (active) and inactive. For the same molecule, the Potency [11] was 48.1 µM (active) and 24.8 µM (active) and 54.2 µM (active), the Potency [19] was 60.6 µM (active) and 43 µM (active) and inactive and the Potency [6] was “inactive”. The Potency [15] was 21.5 µM (active) and 27.2 µM (active) and 19.2 µM (active), the Potency [12] was 62.2 µM (active) and 60.8 µM (active) and inactive and the Potency [14] was 60.6 µM (active) and 48.3 µM (active) and 44.1 µM (active). For the same molecule, the outcome [9] was “inactive” and the Potency [18] was “inactive”.
